Several values for one entry are separate records, joined by “and”; a condition that tells them apart may be missing. Equal entries are not always repeated. Inconclusive results are not listed. Activity calls are given as the source filed them. Unless noted, calls come from the whole dose curve; as a rule, active = well fitted curve in the direction sought with a large enough effect; inconclusive = small, poorly fitted or top-dose-only effect, or another doubt; inactive = no such curve, though single readings can be large; an effect the other way counts as inactive or inconclusive.

Experimental findings from PubChem BioAssay (NCATS) are described below.

Test [1] in a line: Cell Viability - SK-N-SH (AID 435; calls by dose curve;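 note: potency is the fitted concentration of half-maximal effect; compound exposure lasted 40 h at 37 °C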). As to conditions: SK-N-SH neuroblastoma cell viability qHTS. A digest of the protocol: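 SK-N-SH neuroblastoma cells (1500/well) treated 40 h at 37 °C in complete medium; viability read as cellular ATP by CellTiter-Glo luminescence. Normalized to DMSO and 100 uM tamoxifen; AC50 from Hill fits of qHTS concentration-response.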
Test [2] is described as follows: Cell Viability - N2a (AID 540).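 Note: plate controls were DMSO alone for no effect and tamoxifen control for full effect; nearly all actives have a fitted effect of over 45% in size.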 As to conditions: N2a mouse neuroblastoma cell viability; activity change, negative = cytotoxicity: at 92.2 µM (top of the series). The procedure, abridged:
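N2a mouse neuroblastoma, 1500 cells/well, 5 hr settle; compound 40 hr, 37 °C; CellTiter-Glo 20 min RT; luminescence; Hill-fit AC50.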

A short description of test [3]: Cell Viability - Renal Proximal Tubule (AID 545). Note: nearly all actives have a fitted effect of over 40% in size. As to conditions: renal proximal tubule cells viability; series mostly up to 91.7 µM. A digest of the protocol:
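Rat renal proximal tubule primary cells, 1000/well, exposed to compounds for 40 hr at 37 °C in complete medium; cellular ATP read by CellTiter-Glo luminescence. AC50 from concentration-response fitted with standard Hill equation.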

The nature of test [4]: Cellular Toxicity (caspase-3) Jurkat (AID 655).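 Note: cells exposed to compound for 16 h at 37 °C before reading.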 As to conditions: Jurkat caspase-3 activation, luminescence; caspase-3 activation: at 92.2 µM (top of the series), DMSO = 0%, tamoxifen = 100%. A digest of the protocol: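 Jurkat cells (5000/well) in complete medium exposed 16 h at 37 C; caspase-3/7 activity read by Caspase-Glo luminescence after 20 min at room temperature. Normalized to DMSO and 100 uM tamoxifen; AC50 from Hill fits.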

The nature of test [5]: Cellular Toxicity (caspase-3) MRC-5 (AID 659). To be noted: MRC-5 cells, luminescence, normalized: DMSO 0%, 10 µM staurosporine 100%; series mostly up to 91.7 µM. A digest of the protocol:
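Luminescent Caspase-Glo 3/7 read-out (1 h, room temperature) after a 16 h, 37 °C compound exposure of MRC-5 lung fibroblasts at 1500 cells/well. Concentration-response AC50 from Hill equation; 0% DMSO, 100% 10 uM staurosporine.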

The target in test [6] is Cytochrome P450 3A4 (Homo sapiens) (UniProt P08684). Description: qHTS Assay for Inhibitors and Substrates of Cytochrome P450 3A4 (AID 884). Note: % is set by controls: 0 for no effect and ±100 for the full control effect; nearly all actives have a fitted effect of over 50% in size. To be noted: recombinant CYP3A4, Luciferin-PPXE luminescence; series mostly up to 57.1 µM. A digest of the protocol:
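Luminescent readout of luciferin produced by CYP3A4 (20 nM) dealkylation of Luciferin-PPXE, 25 uM (its KM). NADPH-driven reaction ran 60 min at RT after 10 min compound preincubation; data scaled to 57 uM ketoconazole as 100% inhibition.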
For orientation: In qHTS, concentration-response curves come from the screen itself.

Test [7] can be described thus: Cell Viability - LYMP2-001 (AID 921).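 Note: 0% = DMSO only and full inhibition = tetraoctylammonium bromide control wells; nearly all actives have a fitted effect of over 70% in size.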 To be noted: LYMP2-001 lymphoblastoid cell viability; series mostly up to 92.2 µM. The procedure, abridged:
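Human lymphoblastoid LYMP2-001 cells, 2500 per well, in complete medium, treated 24 h at 37 C. Viability from cellular ATP by CellTiter-Glo luminescence; AC50 from Hill-equation fits of qHTS concentration-response.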

Test [8] can be described thus: MultiTox-Fluor Cytotoxicity Assay - LYMP1-002 - Dead Cells (AID 960).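 Note: 0% = DMSO and 100% = tetraoctylammonium bromide; nearly all actives have a fitted effect of over 60% in size.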 As to conditions: LYMP1-002 lymphoblastoid cells, dead-cell protease fluorescence; series mostly up to 46.1 µM. A digest of the protocol: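 Readout: fluorescence at 485/520 from cell-impermeant bis-AAF-R110 cleaved by proteases leaking from damaged cells. LYMP1-002 lymphoblastoid line, 16 hr compound treatment at 37 C, concentration-response in qHTS format; Hill-equation AC50 values.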

Test [9] is described as follows: Cell Viability - LYMP2-005 (AID 967).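 Note: plate controls were DMSO only for no effect and 92 µM tetraoctylammonium bromide control for full effect.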 To be noted: LYMP2-005 lymphoblastoid cell viability; series mostly up to 92.2 µM. A digest of the protocol: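 Human lymphoblastoid LYMP2-005 cells, 2,500 per well in complete medium, rested 5 h at 37C then compound-treated 24 h at 37C. Intracellular ATP read by CellTiter-Glo luminescence after 30 min at room temperature; AC50 from Hill-equation fits of concentration-response data.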

Test [10] is described as follows: Cell Viability - LYMP2-015 (AID 971).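 Note: 0% = DMSO only and full effect = 92 µM tetraoctylammonium bromide; nearly all actives have a fitted effect of over 55% in size.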 To be noted: LYMP2-015 lymphoblastoid cell viability; series mostly up to 92.2 µM. A digest of the protocol: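 qHTS cytotoxicity: 2500 cells/well, 5 hr 37 C, compound 24 hr 37 C, CellTiter-Glo 30 min RT, luminescence. Loss of ATP = toxicity; AC50 via standard Hill fit.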
A short description of test [11]: Cell Viability - LYMP2-002 (AID 977).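 Note: compound exposure lasted 24 h at 37 °C; plate controls were DMSO only for no effect and 92 µM tetraoctylammonium bromide for full effect.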 To be noted: LYMP2-002 lymphoblastoid cell viability, qHTS; series mostly up to 92.2 µM. The procedure, abridged:
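Human lymphoblastoid cells (2500/well) in complete medium were preincubated 5 hr at 37 C, then exposed to compounds for 24 hr at 37 C. Intracellular ATP was read by CellTiter-Glo luminescence; AC50 came from Hill-equation concentration-response fits.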

Test [12] is described as follows: Cell Viability - LYMP2-010 (AID 981). Note: % is set by controls: 0 for no effect and ±100 for the full control effect; nearly all actives have a fitted effect of over 55% in size. As to conditions: LYMP2-010 lymphoblastoid cell viability, qHTS; series mostly up to 92.2 µM. A digest of the protocol: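 qHTS cytotoxicity, 1536-well: 2500 cells/well, 5 hr settle, 24 hr compound at 37 C, CellTiter-Glo 30 min RT, luminescence read. Decrease in ATP = toxicity; AC50 via standard Hill equation. Positive control tetraoctylammonium bromide.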

The nature of test [13]: Cell Viability - LYMP2-020 (AID 986).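 Note: plate controls were DMSO only for no effect and tetraoctylammonium bromide at 92 µM for full effect; nearly all actives have a fitted effect of over 55% in size.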 As to conditions: series mostly up to 92.2 µM. A digest of the protocol: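 qHTS, 2500 cells/well; 5 hr then 24 hr compound exposure, 37 C; CellTiter-Glo luminescence after 30 min RT; ATP decrease taken as cytotoxicity; AC50 via Hill equation; tetraoctylammonium bromide positive control.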
A short description of test [14]: Cell Viability - LYMP2-022 (AID 987).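 Note: 0% = DMSO alone and full effect = tetraoctylammonium bromide at 92 µM; nearly all actives have a fitted effect of over 55% in size.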 As to conditions: LYMP2-022 lymphoblastoid cell viability; series mostly up to 92.2 µM. A digest of the protocol:
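Luminescent ATP read-out (CellTiter-Glo, 30 min, RT) after 24 hr, 37 C compound exposure of 2500 human lymphoblastoid cells/well in complete medium. Cytotoxicity taken as concentration-dependent ATP loss; AC50 from standard Hill equation.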

Test [15] can be described thus: qHTS assay for small molecule agonists of retinoid X receptor alpha signaling (AID 588544). As to conditions: HEK293T RXRa-UAS-bla, beta-lactamase reporter, 18 h; 530 nm emission.
For test [16], the target named is Thyroid hormone receptor beta (Homo sapiens) (UniProt P10828). Description: qHTS assay for small molecule agonists of thyroid hormone receptor beta signaling (AID 588545; calls by dose curve;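 note: 0% = DMSO only and 100% = 10 nM T3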). As to conditions: TR-UAS-bla GripTite HEK 293, beta-lactamase ratio, agonist mode, 18 h; series mostly up to 76.7 µM. The procedure, abridged:
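TR-UAS-bla-GripTite HEK 293 cells in medium with 2% charcoal/dextran FBS, 0.1 mM NEAA and 1 mM sodium pyruvate were treated with titrated compounds for 18 hrs at 37 C. Beta-lactamase reporter was read with CCF4 dye (ex 405, em 460/530 nm); EC50 from Hill fits.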

Test [17] can be described thus: qHTS assay for small molecule antagonists of retinoid X receptor alpha signaling (AID 588546; active = well fitted inhibition curve with a large enough effect in the signal ratio, with a control signal flat, not every such curve was filed as active; the % refers to the signal ratio;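 note: cells stimulated with 9-cis-retinoic acid as agonist; % is set by controls: 0 for no effect and ±100 for the full control effect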). As to conditions: HEK293T RXRa-UAS-bla, beta-lactamase ratio, antagonist mode; measured here: W530 green channel, cytotoxicity proxy. A digest of the protocol: (§1)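 Beta-lactamase reporter inhibition, read as CCF4 fluorescence ratio (ex 405, em 460/530 nm) after 2 h at RT. HEK293T UAS-bla cells, 2500/well, were stimulated with 9-cis-RA at 500 or 100 nM final alongside test compound for 18 h at 37 C.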

The target in test [18] is Retinoic acid receptor RXR-alpha (Homo sapiens) (UniProt P19793). The test is described as above. To be noted: HEK293T RXRa-UAS-bla, beta-lactamase ratio, antagonist mode. The procedure, abridged: as §1
Retinoic acid receptor RXR-alpha (Homo sapiens), sequence (P19793 whole entry, looked up): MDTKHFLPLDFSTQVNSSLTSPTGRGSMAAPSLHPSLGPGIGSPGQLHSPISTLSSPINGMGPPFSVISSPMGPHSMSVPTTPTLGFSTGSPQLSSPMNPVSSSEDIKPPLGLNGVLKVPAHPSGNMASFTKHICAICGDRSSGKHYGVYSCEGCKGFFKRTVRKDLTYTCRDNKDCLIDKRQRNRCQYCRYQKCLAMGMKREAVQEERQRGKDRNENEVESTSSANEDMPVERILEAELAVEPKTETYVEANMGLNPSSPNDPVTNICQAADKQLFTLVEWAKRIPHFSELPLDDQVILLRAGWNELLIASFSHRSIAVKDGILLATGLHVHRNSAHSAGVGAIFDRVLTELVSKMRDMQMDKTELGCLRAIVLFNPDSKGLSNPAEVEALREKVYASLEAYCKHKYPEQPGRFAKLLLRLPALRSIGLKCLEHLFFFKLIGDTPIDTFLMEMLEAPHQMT
Test [19] addresses Thyroid hormone receptor beta (Homo sapiens) (UniProt P10828). Description: qHTS assay for small molecule antagonists of thyroid hormone receptor beta signaling (AID 588547; active = well fitted inhibition curve with a large enough effect in the signal ratio, with a control signal flat, not every such curve was filed as active; the % refers to the signal ratio;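 note: cells stimulated with 0.4 nM T3 agonist during compound exposure; % is set by controls: 0 for no effect and ±100 for the full control effect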). To be noted: TR-UAS-bla HEK293, beta-lactamase ratio, antagonist mode, 18 h. A digest of the protocol: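 Inhibition of T3-driven (0.4nM final) beta-lactamase reporter activity was measured over 0.59 nM to 92 uM compound after 18 h at 37 C. The cells were GripTite HEK293 TR-UAS-bla in charcoal/dextran-stripped serum, with CCF4 ratio read-out and IC50 from Hill fits.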

Test [20] has as its target Tumor necrosis factor (Homo sapiens) (UniProt P01375). Description: qHTS assay to identify small molecules that stimulate Tumor Necrosis Factor-alpha (TNF-alpha) secretion (AID 651757; active = well fitted curve in the direction sought with a large enough effect in the signal ratio; the % refers to the signal ratio; note: 0% is about no effect). To be noted: Human cells, HTRF 665/615 ratio; series mostly up to 92.2 µM. The procedure, abridged:
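THP-1 cells, 3000/well; compound 17 hrs, 37 C; add cryptate/XL665 anti-TNF-alpha antibody pair; 3 hr RT; TR-FRET (HTRF) read of secreted TNF-alpha. Quantitative HTS format.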

Thyroid hormone receptor beta (Homo sapiens), sequence (P10828 whole entry, looked up): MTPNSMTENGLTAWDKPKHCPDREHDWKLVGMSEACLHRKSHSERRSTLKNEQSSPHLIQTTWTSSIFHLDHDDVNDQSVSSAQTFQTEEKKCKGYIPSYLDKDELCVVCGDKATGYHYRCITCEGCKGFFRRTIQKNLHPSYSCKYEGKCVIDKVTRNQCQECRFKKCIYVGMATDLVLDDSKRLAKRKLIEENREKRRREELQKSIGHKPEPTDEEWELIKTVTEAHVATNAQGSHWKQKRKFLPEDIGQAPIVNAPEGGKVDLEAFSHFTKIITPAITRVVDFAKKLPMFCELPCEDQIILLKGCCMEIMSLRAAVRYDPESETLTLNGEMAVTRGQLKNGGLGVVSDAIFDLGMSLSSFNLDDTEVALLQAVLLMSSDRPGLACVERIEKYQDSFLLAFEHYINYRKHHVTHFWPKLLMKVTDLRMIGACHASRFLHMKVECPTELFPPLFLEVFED
Cytochrome P450 3A4 (Homo sapiens), sequence (P08684 whole entry, looked up): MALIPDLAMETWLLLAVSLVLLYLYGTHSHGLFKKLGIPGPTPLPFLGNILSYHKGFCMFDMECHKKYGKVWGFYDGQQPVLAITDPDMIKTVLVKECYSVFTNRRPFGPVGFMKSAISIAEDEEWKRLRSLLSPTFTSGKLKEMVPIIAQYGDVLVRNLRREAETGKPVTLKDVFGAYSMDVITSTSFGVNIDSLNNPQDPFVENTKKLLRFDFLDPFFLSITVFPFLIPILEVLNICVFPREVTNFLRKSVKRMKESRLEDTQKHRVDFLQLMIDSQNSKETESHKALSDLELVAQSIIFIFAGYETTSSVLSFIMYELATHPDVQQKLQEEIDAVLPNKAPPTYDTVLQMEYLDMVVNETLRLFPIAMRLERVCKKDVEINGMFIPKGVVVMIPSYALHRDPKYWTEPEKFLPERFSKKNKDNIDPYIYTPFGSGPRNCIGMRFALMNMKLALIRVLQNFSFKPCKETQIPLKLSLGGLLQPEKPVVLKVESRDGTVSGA
Tumor necrosis factor (Homo sapiens), sequence (P01375 whole entry, looked up): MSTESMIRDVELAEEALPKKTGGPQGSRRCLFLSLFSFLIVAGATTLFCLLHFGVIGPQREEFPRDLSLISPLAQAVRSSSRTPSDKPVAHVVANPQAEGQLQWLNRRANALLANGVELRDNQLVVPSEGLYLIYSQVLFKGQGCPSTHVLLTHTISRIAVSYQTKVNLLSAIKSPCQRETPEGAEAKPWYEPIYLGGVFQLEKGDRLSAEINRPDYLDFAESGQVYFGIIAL

As for `CCCC[N+](=O)[O-]`, the Potency in test [1] was > 92 µM (inactive). The Potency entry in test [2], in test [6], in [7], in test [8], in [9] and in test [10] was “inactive” throughout. Besides, the Potency result in [11], in [12], in [13], in test [14] and in [16] was “inactive” in each case. The call in test [3], in [5] and in test [20] was inactive. Also, in test [4], the caspase-3 activation is 102% (active). Moreover, the max response in [15] was -5.28%; in [17], -4.37%; in test [18], -6.25% (inactive). In addition, the activity change % (negative = inhibition) in test [19] was 2.77% (inactive).

Consider `Cl/C=C/Cl`, for which the Potency in test [1] is > 92 µM (inactive). Also, the Potency entry in test [2], in test [6], in test [7], in [8], in test [9] and in test [11] was “inactive” throughout. Further, the Potency result in test [12], in test [13], in [14] and in test [16] was “inactive” throughout. In addition, the compound was called inactive in test [3], in [5] and in test [20]. Besides, the caspase-3 activation in test [4] is -1.85% (inactive). The max response in test [15] was 1.12%; in test [17], -8.73%; in [18], 6.16% (inactive). Also, the activity change % (negative = inhibition) in test [19] was -4.77% (inactive).

As to `CN(C)C(=O)Nc1cccc(C(F)(F)F)c1`, the Potency in [1] was > 92 µM (inactive). Also, the Potency entry in test [2], in test [6], in test [7], in test [8], in test [9] and in test [10] was “inactive” each time. Besides, the Potency result in test [11], in test [12], in test [13], in [14] and in test [16] was “inactive” each time. For the same compound, the result in [3], in test [5] and in [20] was inactive. Further, the caspase-3 activation in test [4] was 2.52% (inactive). Moreover, the max response was -22.3% and -23.1% in test [15]; -7% and -2.56% in [17]; 1.67% (inactive) and -16% (inactive) in [18]. Besides, the activity change % (negative = inhibition) in test [19] was -7.4% (inactive) and -5.84% (inactive).

Consider `CC(C)[N+](=O)[O-]`, for which the Potency in test [1] is > 92 µM (inactive). The Potency entry in test [2], in test [6], in test [7], in test [8], in [9] and in test [10] was “inactive” each time. Besides, the Potency entry in test [11], in test [12], in test [13], in test [14] and in test [16] was “inactive” in each case. In addition, the outcome in test [3], in test [5] and in [20] was inactive. The caspase-3 activation in test [4] was 1.63% (inactive). The max response in test [15] is 5.89%; in test [17] it was 10.7%; in test [18] it was 14.3% (inactive). In addition, in test [19], the activity change % (negative = inhibition) was 5.36% (inactive).

`O=C(Cl)c1ccccc1F`: in test [1], the Potency was > 92 µM (inactive). Further, the Potency entry in test [2], in test [6], in test [7], in test [8], in [9] and in test [10] was “inactive” in each case. The Potency entry in [11], in [12], in [13], in test [14] and in test [16] was “inactive” throughout. Moreover, the result in test [3], in [5] and in test [20] was inactive. In addition, the caspase-3 activation in [4] was 2.05% (inactive). The figures for the max response in test [15], in [17] and in test [18] were 6.73%, -4.19% and 13.4% (inactive), respectively. For the same compound, in [19], the activity change % (negative = inhibition) was -5.22% (inactive).

For `O=[N+]([O-])c1cc(Cl)c(Cl)c(Cl)c1`, the Potency in test [1] was > 92 µM (inactive). In addition, the Potency entry in test [2], in test [6], in test [7], in test [8], in test [9] and in [10] was “inactive” each time. The Potency entry in test [11], in test [12], in test [13], in [14] and in [16] was “inactive” in each case. Also, the compound was classed as inactive in test [3], in test [5] and in test [20]. Besides, the figures for the max response in test [15], in test [17] and in test [18] were 9.3%, -6.59% and -5.05% (inactive), respectively. The activity change % (negative = inhibition) in [19] was 3.05% (inactive).
